This is an account of results in PubChem BioAssay (NCI).

Assay [1] is described as follows: NCI Yeast Anticancer Drug Screen. Data for the rad50 strain (AID 155).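 Further: 0% = growth of vehicle-only cultures of the same strain.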 Particulars: S. cerevisiae rad50 strain growth inhibition; at 50.0 µM; stronger effect = higher value. The procedure, abridged: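 A DNA repair-deficient yeast mutant serves as the test organism; compound-induced growth inhibition is calculated against vehicle-treated cells.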
A short description of assay [2]: NCI Yeast Anticancer Drug Screen. Data for the mec2-1 strain (AID 157). Particulars: S. cerevisiae mec2-1 strain, at 50.0 µM, stronger effect = higher value. The procedure, abridged: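 Vehicle-treated cultures served as reference for growth inhibition of compound-exposed mec2-1 yeast.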
A short description of assay [3]: NCI Yeast Anticancer Drug Screen. Data for the sgs1 mgt1 strain (AID 161).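 Further: 0% = growth of cultures given vehicle only.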 Conditions: S. cerevisiae sgs1 mgt1 strain, at 50.0 µM, stronger effect = higher value. A digest of the protocol: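 Test agents were incubated with a DNA-repair-mutant yeast strain. Growth was then read and compared against vehicle-treated controls.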
Assay [4] is described as follows: NCI Yeast Anticancer Drug Screen. Data for the cln2 rad14 strain (AID 165).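 Further: 0% = growth equal to vehicle treated cultures.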 Particulars: S. cerevisiae cln2 rad14 strain, at 50.0 µM, stronger effect = higher value. A digest of the protocol: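 Each compound was tested on cln2 rad14 yeast. Inhibition of growth was calculated against vehicle-exposed controls.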
A short description of assay [5]: NCI Yeast Anticancer Drug Screen. Data for the bub3 strain (AID 167). Particulars: S. cerevisiae bub3 mutant strain, at 50.0 µM, stronger effect = higher value. The procedure, abridged:
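Inhibition values come from growth of compound-treated mutant yeast normalised to vehicle-treated controls.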

Assay [6] can be described thus: NCI Yeast Anticancer Drug Screen. Data for the mlh1 rad18 strain (AID 175). Conditions: S. cerevisiae mlh1 rad18 strain growth inhibition; at 50.0 µM; stronger effect = higher value. A digest of the protocol: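 Vehicle-treated cultures served as the reference for growth inhibition in a yeast strain carrying DNA damage repair alterations exposed to each compound.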

The panel holds about 79,000 compounds, 15% with a hit somewhere; the sample as a whole holds those more often. Unmarked numbers belong to inactive results. Activity calls are given as the source filed them. No stated cut-off is given here; in the data, active means growth inhibition above about 70%; inactive means the rest. Where a SMILES comes first, the peptide text is derived from it.

For the compound `N#Cc1ccc(-n2cccc2)cc1`, the growth inhibition in assay [1] is -1.8%; in assay [2] it was -1.6%; in assay [3], 7.35%; in assay [4], -26.8%; in assay [5], -6.2%; in assay [6], -4.5%.

`CCOC(=O)c1nc2ccccc2c(=O)n1NC(=S)Nc1ccc(Cl)cc1`: the growth inhibition is -40.4% in assay [1]; 5.95% in assay [2]; -1.2% in assay [3]; 8.8% in assay [4]; -4.15% in assay [5]; -15% in assay [6].

Consider `COC1=CC(=O)C(=O)C=C1C(C)(C)C`, for which the growth inhibition in assay [1] was 49.2%; in assay [2], 40.3%; in assay [3], 48.8%; in assay [4] it was 2.45%; in assay [5] it was 49.4%; in assay [6], 9.55%.

As for `Cc1ccc(S(=O)(=O)c2scc(-c3ccccc3)c2C)cc1`, the growth inhibition in assay [1] was -47.2%; in assay [2], -57.8%; in assay [3], -31.1%; in assay [4], -8.7%; in assay [5] it was -17.9%; in assay [6] it was -13.2%.

With `CN(C)c1nc(OC2C(C(O)CO)OC3OC(C)(C)OC32)nc(N(C)C)n1` (stereo not drawn), the growth inhibition was 31.1% in assay [1]; -11.7% in assay [2]; 6.15% in assay [3]; 18% in assay [4]; -1.05% in assay [5]; -0.65% in assay [6].

In the case of `CN(C)C(=O)Sc1ccc(O)cc1`, the growth inhibition in assay [1] was 5.05%; in assay [2], -21.6%; in assay [3] it was -4.65%; in assay [4], -28.3%; in assay [5], 12.9%; in assay [6], -2.8%.

`O=C1CCCCCCN1`: the growth inhibition in assay [1] is 8.9%; in assay [2] it was -33.4%; in assay [3], 1.5%; in assay [4] it was 16.6%; in assay [5], -17.2%; in assay [6], 12.6%.

On to `Nc1ccc(S(=O)(=O)N/N=C/c2ccc(O)cc2)cc1`, for which the growth inhibition in assay [1] was 4.35%; in assay [2], -21.4%; in assay [3], 4.7%; in assay [4] it was -22.1%; in assay [5] it was 5.1%; in assay [6], -11.3%.

As to `C[n+]1ccccc1/C=C/C=C/c1ccccc1`, the growth inhibition is 0.45% in assay [1]; -13.1% in assay [2]; 1.4% in assay [3]; -17.3% in assay [4]; -6.1% in assay [5]; 1.9% in assay [6].

`O=C(O)c1c[nH]c2c(Cl)cccc2c1=O`: the growth inhibition in assay [1] was 18.9%; in assay [2], -16.4%; in assay [3], 4.3%; in assay [4] it was 10.8%; in assay [5] it was 18.4%; in assay [6], 14.4%.

For `O=S(=O)(N/N=C/c1c(Cl)cccc1Cl)c1ccccc1`, the growth inhibition in assay [1] is 18.9%; in assay [2], 12.1%; in assay [3] it was 11.9%; in assay [4] it was -9.35%; in assay [5] it was 9.65%; in assay [6] it was 31.5%.

Consider `CCCCNC(=O)Oc1cccc2ccccc12`, for which the growth inhibition was 4.3% in assay [1]; -6.8% in assay [2]; 7.7% in assay [3]; -4.35% in assay [4]; 29.8% in assay [5]; -6.4% in assay [6].

As to `CCOC(=O)C1(Br)C(c2ccccc2)NC(=O)N(C2OC(COC(=O)c3ccccc3)C(OC(=O)c3ccccc3)C2OC(=O)c2ccccc2)C1(C)Br` (stereo not drawn), the growth inhibition in assay [1] is -25.4%; in assay [2], -28.4%; in assay [3], -27.9%; in assay [4], 6.4%; in assay [5] it was 7%; in assay [6], -22.8%.

As for `COC(=O)[C@@]12OC[C@]34[C@H]([C@@H](O)[C@@H]1O)[C@@]1(C)CC(=O)C(O)=C(C)[C@@H]1C[C@H]3OC(=O)[C@H](OC(=O)/C=C(\C)C(C)CO)[C@@H]24` (stereo partly drawn), the growth inhibition in assay [1] is -0.7%; in assay [2], -16.7%; in assay [3] it was -13.3%; in assay [4], -1.7%; in assay [5] it was -18.9%; in assay [6] it was -28.8%.

`CC(C)c1cc(C(C)C)c(B(c2ccccc2)c2ccccc2)c(C(C)C)c1B(c1ccccc1)c1ccccc1`: the growth inhibition was -13.7% in assay [1]; 4.8% in assay [2]; 18.4% in assay [3]; 6.3% in assay [4]; 6.35% in assay [5]; 13.9% in assay [6].

For the compound `CN1c2ccccc2SC1(C)CCC(=O)O` (stereo not drawn), the growth inhibition is 21.5% in assay [1]; 35.9% in assay [2]; 37.6% in assay [3]; 6% in assay [4]; 29.6% in assay [5]; 7.65% in assay [6].

For the compound `Cc1cc2c(C(C)C)c(O)c(O)c(C=Nc3ccc(N=Nc4ccccc4)cc3)c2c(O)c1-c1c(C)cc2c(C(C)C)c(O)c(O)c(C=Nc3ccc(N=Nc4ccccc4)cc3)c2c1O`, the growth inhibition in assay [1] is -4.7%; in assay [2] it was 0.4%; in assay [3], -6.3%; in assay [4], -21.8%; in assay [5] it was -3.35%; in assay [6], -4.65%.

As to `CCCCc1cc(/C=N\NC(N)=O)c2ccccc2n1`, the growth inhibition in assay [1] was -0.6%; in assay [2], -14.2%; in assay [3], -1.1%; in assay [4], 1.45%; in assay [5], -5.35%; in assay [6] it was 18.8%.

For the compound `C=C(CN(C)C)C(=O)c1ccc(OC)cc1`, the growth inhibition is 7.75% in assay [1]; 19% in assay [2]; -3.75% in assay [3]; 17.5% in assay [4]; 2% in assay [5]; 27.2% in assay [6].

Turning to `Clc1ccccc1Nc1c2ccccc2nc2ccccc12`, the growth inhibition in assay [1] was 94.5% (active); in assay [2], 98.1% (active); in assay [3], 85.1% (active); in assay [4], 96.3% (active); in assay [5], 88.7% (active); in assay [6] it was 97.7% (active).

For the compound `C/C(N)=N/C(=O)OCCOC(=O)/N=C(\C)N`, the growth inhibition was -2.25% in assay [1]; 8.3% in assay [2]; -9.35% in assay [3]; -5.3% in assay [4]; 15% in assay [5]; 1.9% in assay [6].

Consider `CC[n+]1c(COCCOc2ccccc2)sc2cc3c(cc21)OCO3`, for which the growth inhibition was -23.4% in assay [1]; -11.4% in assay [2]; -0.35% in assay [3]; 12% in assay [4]; 2.55% in assay [5]; -18.1% in assay [6].

Regarding `O=C(NCCNC(=O)c1cccc([N+](=O)[O-])c1O)c1cccc([N+](=O)[O-])c1O`, the growth inhibition is 19.6% in assay [1]; 6.8% in assay [2]; -2.85% in assay [3]; -9% in assay [4]; -3.2% in assay [5]; 11.8% in assay [6].

`O=C1NC(N2CCCCC2)=N/C1=C\c1ccco1`: the growth inhibition in assay [1] was -11.8%; in assay [2], 0.2%; in assay [3], 8.35%; in assay [4], 13.7%; in assay [5], -5.65%; in assay [6] it was -33.8%.

As to `CC1(C)CC(=O)N(Nc2ccccc2)C1=O`, the growth inhibition in assay [1] was -8.55%; in assay [2], -7.6%; in assay [3] it was -8.8%; in assay [4], -7.35%; in assay [5] it was -12.7%; in assay [6] it was -13.7%.

Regarding `C[n+]1ccccc1CCC(=O)Nc1ccccc1`, the growth inhibition in assay [1] is -0.65%; in assay [2], 14.9%; in assay [3], 2.05%; in assay [4], 0.05%; in assay [5], 0.7%; in assay [6], -17.9%.

As for `CC(=O)N1C(OC(C)C)CC(C)N1c1ccccc1` (stereo not drawn), the growth inhibition in assay [1] was -7.45%; in assay [2], -15.8%; in assay [3], -38.4%; in assay [4] it was 3.35%; in assay [5], -22.8%; in assay [6], -38.3%.

As for `O=C(O)CCCCn1cnc2c(=S)nc[nH]c21`, the growth inhibition is -6.1% in assay [1]; -5.85% in assay [2]; -13.7% in assay [3]; -7.3% in assay [4]; -44% in assay [5]; -5% in assay [6].

For `COc1ccc(C2=CSc3ccccc3N2)cc1`, the growth inhibition is 11.2% in assay [1]; 15.8% in assay [2]; 42.3% in assay [3]; 6.1% in assay [4]; 36.3% in assay [5]; 11.4% in assay [6].

In the case of `O=C(O)CCC1CCCO1` (stereo not drawn), the growth inhibition in assay [1] was -5.4%; in assay [2], -9.35%; in assay [3] it was -9.3%; in assay [4], 10.2%; in assay [5], 15.3%; in assay [6], -0.6%.

On to `CCCC(=O)C(CC)C(=O)OCC` (stereo not drawn), for which the growth inhibition in assay [1] is -8.7%; in assay [2], -1.35%; in assay [3], -3%; in assay [4], -9.8%; in assay [5], -0.25%; in assay [6], 11.4%.

As for `NNC(=O)C(O)C(O)C(=O)NN` (stereo not drawn), the growth inhibition was 8.5% in assay [1]; -6.8% in assay [2]; -20.2% in assay [3]; 46.6% in assay [4]; -8.05% in assay [5]; -8.1% in assay [6].

On to `O=S1c2ccccc2S(=O)c2ccccc21` (stereo not drawn), for which the growth inhibition in assay [1] was -0.2%; in assay [2] it was -6.25%; in assay [3], 1.4%; in assay [4], -0.55%; in assay [5] it was 0.95%; in assay [6], 1.15%.

Take `CC1=CC2(C)Cc3cc(C)cc(C)c3S(=O)(=O)C2C(C(=O)O)=C1` (stereo not drawn): the growth inhibition is -11% in assay [1]; -30.4% in assay [2]; -13.9% in assay [3]; -13.5% in assay [4]; -14.8% in assay [5]; -15.2% in assay [6].

As to `NC(Cc1cnc[nH]1)C(=O)NC(Cc1ccc(O)cc1)C(=O)O` (stereo not drawn) (H-His-Tyr-OH; configuration not given here), the growth inhibition is 7.6% in assay [1]; -23% in assay [2]; 7.2% in assay [3]; 16.6% in assay [4]; 9.85% in assay [5]; 22% in assay [6].

For `CC(C)(C)C(=O)C(Cc1ccccc1)C(=O)C(C)(C)C`, the growth inhibition was 2.6% in assay [1]; -11.8% in assay [2]; 2.15% in assay [3]; 16.8% in assay [4]; 5.45% in assay [5]; -1.95% in assay [6].

Regarding `Nc1nc2cc(COc3ccc(C(=O)O)cc3)ccc2nc1-c1ccccc1`, the growth inhibition is -28.6% in assay [1]; -17.9% in assay [2]; -13.8% in assay [3]; -2.9% in assay [4]; -26.2% in assay [5]; -15.1% in assay [6].

Consider `O=C(O)c1cscc1Cc1ccccc1`, for which the growth inhibition in assay [1] was 0.9%; in assay [2], -2.25%; in assay [3], -1.7%; in assay [4], -21.1%; in assay [5], -20.8%; in assay [6], 5.45%.
